# Screening results: PubChem BioAssay, several laboratories
# This is a sample that favours compounds with a hit; in the whole collection about 1.3% have one here.
# NR2F2 inh: blocks human COUP-TFII nuclear receptor | P24468 | HEK293T NGFI-A luciferase reporter, luminescence | inhibition, % at 8.6 µM | 370,000 tested, 0.7% active | AID 686940;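 active = inhibition above a per-plate cutoff, mean inhibition of test wells between control levels plus 3 SD, cut at about 38% in these data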;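 also: cells cotransfected with COUP-TFII expression vector driving the NGFI-A reporter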
# SRC3 inh: inhibitors of human steroid receptor coactivator 3 (SRC3); Q9Y6Q9; HEK293 GAL4-SRC3 luciferase reporter, luminescence; inhibition, % at 3.6 µM; 360,000 tested, 0.17% active;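 active = inhibition above a per-campaign cutoff, the mean of all compounds plus 3 SD, cut at about 60% in these data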;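 also: higher means less SRC3-driven luciferase light from the GAL4 reporter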
# SRC1 inh: inhibits human SRC1 coactivator; AID 588354; inhibition, % at 3.6 µM; 360,000 tested, 0.12% active; HEK293 GAL4-SRC1 luciferase reporter, luminescence;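 active = inhibition above the campaign mean plus 3 SD, with each screening campaign given its own cutoff, cut at about 60% in these data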
# Target sequence (Q15788 whole entry, looked up, the tested form may be a part): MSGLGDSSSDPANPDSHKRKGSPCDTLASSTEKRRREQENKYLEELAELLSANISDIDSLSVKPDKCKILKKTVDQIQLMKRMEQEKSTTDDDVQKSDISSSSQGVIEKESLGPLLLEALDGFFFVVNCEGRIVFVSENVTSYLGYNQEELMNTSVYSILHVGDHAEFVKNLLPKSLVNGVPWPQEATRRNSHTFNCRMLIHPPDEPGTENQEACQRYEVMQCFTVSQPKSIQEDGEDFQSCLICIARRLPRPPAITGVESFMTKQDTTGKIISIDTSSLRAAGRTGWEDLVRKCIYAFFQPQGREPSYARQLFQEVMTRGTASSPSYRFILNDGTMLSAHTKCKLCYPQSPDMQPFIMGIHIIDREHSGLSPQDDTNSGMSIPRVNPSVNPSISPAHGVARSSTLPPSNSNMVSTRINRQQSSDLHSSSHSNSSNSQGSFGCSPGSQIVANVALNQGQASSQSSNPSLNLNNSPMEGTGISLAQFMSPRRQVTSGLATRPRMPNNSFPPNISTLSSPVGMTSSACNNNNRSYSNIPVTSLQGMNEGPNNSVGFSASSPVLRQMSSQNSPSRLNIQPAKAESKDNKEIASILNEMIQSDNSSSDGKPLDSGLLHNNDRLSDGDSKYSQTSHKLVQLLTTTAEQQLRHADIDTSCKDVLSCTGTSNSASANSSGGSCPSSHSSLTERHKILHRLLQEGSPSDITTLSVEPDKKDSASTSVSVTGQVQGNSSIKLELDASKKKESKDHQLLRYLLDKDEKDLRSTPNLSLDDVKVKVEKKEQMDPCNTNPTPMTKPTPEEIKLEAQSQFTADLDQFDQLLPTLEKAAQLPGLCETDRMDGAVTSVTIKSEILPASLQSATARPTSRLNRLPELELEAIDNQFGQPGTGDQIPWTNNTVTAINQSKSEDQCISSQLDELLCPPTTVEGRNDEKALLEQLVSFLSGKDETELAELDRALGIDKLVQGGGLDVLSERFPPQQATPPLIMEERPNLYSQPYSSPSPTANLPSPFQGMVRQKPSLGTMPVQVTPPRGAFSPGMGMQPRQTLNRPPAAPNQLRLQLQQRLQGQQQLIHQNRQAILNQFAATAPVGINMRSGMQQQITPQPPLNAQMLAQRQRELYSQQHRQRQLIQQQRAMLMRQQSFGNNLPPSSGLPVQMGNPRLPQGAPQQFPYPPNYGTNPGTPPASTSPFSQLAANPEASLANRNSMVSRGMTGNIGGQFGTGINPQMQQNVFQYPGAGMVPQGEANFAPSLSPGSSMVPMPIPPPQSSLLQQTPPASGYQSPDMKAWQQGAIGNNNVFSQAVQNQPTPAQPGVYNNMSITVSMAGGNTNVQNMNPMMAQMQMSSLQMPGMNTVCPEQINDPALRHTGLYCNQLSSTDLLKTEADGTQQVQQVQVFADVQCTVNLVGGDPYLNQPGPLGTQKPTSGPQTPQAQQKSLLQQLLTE
# NR5A2 inv ag: inverse agonists of human LRH-1 (NR5A2); O00482; HEK293T StAR-luciferase reporter, LRH-1 transfected, 24 h; inhibition, % at 3.6 µM; 360,000 tested, 0.13% active;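 active = inhibition above the mean inhibition of all tested compounds plus 3 SD, cut at about 73% in these data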
# Gli-Sufu block: Gli-Sufu pathway antagonism. AID 588413. 340,000 tested, 0.74% active. Sufu-KO-LIGHT fibroblasts, Gli luciferase reporter luminescence. inhibition, % at 5 µM;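 active = inhibition above about 55%, limit read from the data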
# NCOA2 inhibitor: inhibits human steroid receptor coactivator 2. Q15596. HEK293 GAL4-SRC2 luciferase reporter, luminescence. inhibition, % at 9 µM. 370,000 tested, 0.17% active. AID 651957;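 active = inhibition above the mean inhibition of all tested compounds plus 3 SD, set per campaign, cut at about 52% in these data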
# Gal4-VP16 ctr: inhibits VP16 reporter, flagging COUP-TFII antagonist hits. shares compounds with NR2F2 inh. HEK293 Gal4-VP16 luciferase reporter, luminescence. inhibition, % at 8.5 µM. 2,500 tested, 25% active. AID 687007; in the data active = inhibition above about 13%
# NR2F2 inh conf: COUP-TFII (NR2F2) inhibition, confirmation assay; shares compounds with NR2F2 inh; inhibition, % at 8.5 µM; 2,500 tested, 45% active; HEK293 NGFI-A luciferase reporter, luminescence; AID 687008;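 active = mean inhibition over three repeats above a set limit taken from the earlier primary screen, cut at about 38% in these data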
# A number is an active result; n = inactive; x = not tested or not shown.
SMILES,NR2F2 inh,SRC3 inh,SRC1 inh,NR5A2 inv ag,Gli-Sufu block,NCOA2 inhibitor,Gal4-VP16 ctr,NR2F2 inh conf
O=C(N/N=C/c1ccc[nH]1)c1ccc(COc2cccc3cccnc23)cc1,73,69,n,79,n,n,39,89
COc1ccc(C(=O)NNC(=O)c2ccccn2)cc1,46.0,n,n,n,n,n,n,n
CN1CCN(c2ccc(CNS(=O)(=O)Cc3cccc(C(F)(F)F)c3)cc2)CC1,61,n,n,n,n,n,n,45
COCCN1CCN(c2cc(-c3ccccc3)nc3cc(-c4cccc(F)c4)nn23)CC1,47,n,n,n,n,n,n,n
Cc1cc(Br)c(OCc2ccc(C(=O)N/N=C/c3ccc[nH]3)cc2)c(Br)c1,68,76,n,91,83,n,29,78
COc1ccc(CNS(=O)(=O)c2ccccc2Br)c(OC)c1,n,x,x,x,x,n,x,x
Cc1ccc(/C=N/NC(=O)c2c(C)nc3ccc(Cl)cn23)cc1,n,x,x,x,x,n,x,x
CSc1ccccc1OCc1cc(C(=O)N2CCC(c3ccncc3)CC2)no1,58,n,n,n,x,n,n,51
O=C(/C=C\Nc1ccc2c(c1)OCO2)c1ccccn1,46.1,n,n,n,n,73.1,30.8,52.1
COc1ccc(-c2cccc(-c3cc(=O)oc4cc(OC)cc(OC)c34)c2)cc1,n,n,n,n,n,n,x,x
CC(NC(=O)CC1CCCCC1)c1ccccc1 (stereo not drawn),n,n,n,n,n,n,x,x
COc1ccc(CN2CCN(C(=O)c3ccc(S(=O)(=O)NCc4ccco4)cc3)CC2)cc1,45.2,n,n,n,n,n,n,n
Cc1cc(C(=O)CSc2nnnn2-c2ccc(O)cc2)c(C)n1Cc1ccc2c(c1)OCO2,n,n,n,n,n,n,x,x
CC(C)N1CCN(CCCc2ccccc2)CC1CCO (stereo not drawn),n,n,n,n,n,n,x,x
CCOCc1nc(N)nc(N)c1-c1cccc(Cl)c1,57,n,n,n,x,n,n,n
C#CC[N+]1(CC#Cc2ccccc2)CCCCC1,n,n,n,n,n,n,x,x
COc1cccc(CNC(=O)[C@H]2CCCN2C(=O)[C@H]2CCCN2C(=O)c2ccc(F)c(F)c2)c1,n,x,x,x,x,n,x,x
C[C@@H]1CN([C@H](C)CO)C(=O)c2cc(NC(=O)Nc3ccc(F)cc3)ccc2O[C@@H](C)CCCCO[C@@H]1CN(C)C(=O)CCCN(C)C,n,x,x,x,x,n,x,x
c1nc(NCc2ccc3c(c2)OCO3)c2cc(-c3ccoc3)ccc2n1,39.3,n,n,n,n,n,n,n
COC(=O)Cc1c([C@H](C)[C@@H](OC)c2ccccc2Br)nnn1Cc1ccccc1,n,x,x,x,x,n,x,x
CC(=O)c1cccc(NS(=O)(=O)c2ccc(C(=O)Nc3ccccc3)cc2)c1,49,n,n,n,n,n,n,48
CCN(CC)S(=O)(=O)c1ccc(/C=C/C(=O)Nc2ccc(Br)cc2F)cc1,55.9,n,n,n,n,n,n,69.8
CC1(C)N=C(N)N=C(N)N1c1cc(Cl)ccc1Cl,n,n,n,n,x,n,x,x
Cn1c(-c2ccccn2)[n+](C)c2ccccc21,n,n,n,n,n,n,x,x
CCN(CC(=O)Nc1ccc(NC(C)=O)cc1)C(=O)c1ccc(COc2ccc(C(C)(C)C)cc2)cc1,51,n,n,n,n,n,n,38
SMILES,NR2F2 inh,SRC3 inh,SRC1 inh,NR5A2 inv ag,Gli-Sufu block,NCOA2 inhibitor,Gal4-VP16 ctr,NR2F2 inh conf
CCOC(=O)[C@@]12CCC3=C1N(CCC3)C(=O)[C@H](CC(=O)NCc1ccccc1)C2,n,x,x,x,x,n,x,x
O=C(CSc1nnnn1C1CCCCC1)Nc1ccccc1F,n,n,n,n,n,n,x,x
COc1cc([C@@H]2C[C@H]3CN(c4ccccc4)C(=O)[C@]34CCCN24)cc(OC)c1OC,n,n,n,n,n,n,x,x
CCOC(=O)C1(CCOc2ccccc2)CCN(Cc2nccn2CC)CC1,n,n,n,n,n,n,x,x
Cc1ccc(C(=O)n2ccc3ccc(-c4ccc5ccn(Cc6ccccc6)c5c4)cc32)cc1,n,x,x,x,x,n,x,x
CCCc1ccc2c(C)cccc2n1,n,x,x,x,x,n,x,x
COC(=O)[C@]12C[C@H](CC(=O)NCc3ccc(OC)c(OC)c3)C(=O)N(Cc3ccccc3)C1=C[C@H](C1CCCC1)O[C@@H]2C,n,x,x,x,x,n,x,x
C[C@@H]1CN([C@@H](C)CO)C(=O)CCCn2cc(nn2)CO[C@H]1CN(C)C(=O)Nc1ccccc1,n,x,x,x,x,n,x,x
O=[N+]([O-])c1cc(CN2CCOCC2)c2cccnc2c1O,x,x,x,x,n,x,x,x
c1cc(-c2cnc3cccnn23)c2cccnc2c1,45.5,n,63.2,n,x,65.9,n,n
O=C(c1ccncc1)c1ccc(N2CCN(C3CC(=O)N(Cc4cccs4)C3=O)CC2)cc1 (stereo not drawn),38.3,n,n,n,n,n,n,n
COC(=O)N1C[C@H](OCc2cn(-c3ccc(OC)cc3)nn2)[C@H]2C[C@@H]1c1ccccc1O2,n,x,x,x,x,n,x,x
O=C(C(=O)N1CCC(CNS(=O)(=O)c2ccc(F)cc2)CC1)c1cc2ccccc2o1,n,x,x,x,x,n,x,x
COc1ccccc1N1CCN(C(=O)C2CCCN(S(=O)(=O)c3ccc(C)cc3)C2)CC1 (stereo not drawn),n,n,n,n,n,n,x,x
CC(O)CC(=O)OC[C@]12CC[C@H]3[C@@](C)(CC[C@H]4C(C)(C)CCC[C@]34C)[C@@H]1CC(C1=CC(=O)OC1O)O2 (stereo partly drawn),86.5,n,n,77.5,x,n,52.3,72.4
Cc1ccc(C(=O)O/N=C(\N)c2ccccn2)c(C)c1,78.4,70.3,n,n,73.2,76.7,65.2,84.0
COCc1[nH]nc2c1C(c1ccc(F)cc1)N(c1ccc(OC)cc1)C2=O (stereo not drawn),n,x,x,x,x,n,x,x
CCN(CC)S(=O)(=O)c1ccc(/C=C/C(=O)Nc2ccc(F)cc2F)cc1,49.8,n,n,n,n,n,n,n
Fc1cccc(Cl)c1CN1CCN(c2ncc(Cc3ccccc3)cn2)CC1,n,x,x,x,x,n,x,x
Cc1cc(N2CCN(C(C(=O)NC3CCCC3)C(C)C)CC2)c2ccccc2n1 (stereo not drawn),n,x,x,n,x,n,x,x
c1ccn(-c2ccc(-c3noc(CCc4ccncc4)n3)cc2)c1,50.8,x,x,x,x,n,n,n
CN1C(=O)[C@@H]2C[C@@]3([C@@]45C[C@H]6C(=O)N(C)[C@@H](Cc7ccccc7)C(=O)N6[C@@H]4Nc4ccccc45)c4ccccc4N[C@H]3N2C(=O)[C@@H]1Cc1ccccc1,n,n,n,n,n,n,x,x
COC(=O)c1cn(NC(=O)C2CCC(C)CC2)c(=O)c2ccccc12 (stereo not drawn),n,n,n,n,n,n,x,x
COc1ccc(S[C@]2(C(=O)N3CCN(c4ncccn4)CC3)CC(=O)N(C(=O)CCc3ccccc3)[C@@H]2c2ccc(OC)cc2)cc1,n,x,x,x,x,n,x,x
